# G9a block = blocks human histone lysine methyltransferase G9a. Q96KQ7. G9a H3K9 monomethylation, AlphaScreen, 2 h. Potency, µM (titrated, usually from 102 µM), for the others: at the top dose activity, negative = inhibition, usual class: inhibitors. 8.8% of 350,000 active; note: % is set by controls: 0 for no effect and ±100 for the full control effect; nearly all actives have a fitted effect of over 75% in size
#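 AlphaScreen read-out: biotin-H3K9 peptide (500 nM) methylation by 20 nM enzyme with 20 uM SAM, 2 h at room temperature after 15 min compound preincubation; anti-monomethyl H3K9 antibody plus donor/acceptor beads, 10 min dark.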
# Sfp PPTase inh = blocks B. subtilis Sfp PPTase activity; Q9F4F7; Biochemical Sfp PPTase activity, qHTS; 3.5% of 310,000 active; Potency, µM, inactives show largest response in the series, negative = inhibition, usual class: inhibitors;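 note: the enzyme is Sfp with the accession as filed and its product quenches rhodamine fluorescence; 0% = enzyme reaction without inhibitor and -100% = no enzyme wells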
#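 Compounds were incubated with enzyme (final 15 nM) for 15 min at room temperature before substrate addition started the reaction. Fluorescence at 525 nm excitation, 598 nm emission was recorded immediately and after 30 minutes.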
# BAZ2B inh = blocks human BAZ2B. AID 504333. Potency, µM (titrated, usually from 114 µM), without a hit: at the top dose activity change, negative = inhibition, most hits filed as inhibitors. Q9UIF8. AlphaScreen BAZ2B-H3K14Ac peptide displacement. 4.4% of 360,000 active; note: % is set by controls: 0 for no effect and ±100 for the full control effect; nearly all actives have a fitted effect of over 60% in size
#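 In this displacement format the biotinylated H3(5-23) peptide acetylated at Lys14 serves as ligand at 50 nM, with BAZ2B at 50 nM in PBS pH 7.4 containing 0.01% Tween-20. Donor and acceptor beads are 10 ug/mL final.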
# HP1b chromo inh = blocks HP1-beta chromodomain binding to methylated histone tails; AlphaScreen HP1-beta / biotin-H3K9me3 peptide binding; AID 540317; 0.56% of 390,000 active; Potency, µM (titrated, usually from 114 µM), without a hit: top-dose activity change, negative = inhibition, most hits filed as inhibitors; P83916; note: nearly all actives have a fitted effect of over 70% in size
#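 Compound inhibition of the preformed complex between 50 nM HP1-beta and 50 nM biotinylated H3K9me3 peptide was read by AlphaScreen. Buffer was PBS pH 7.4 with 0.01% Tween-20. Incubations ran 30 min at room temperature, with 10 ug/mL donor/acceptor beads.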
# JMJD2A Tudor inh = JMJD2A Tudor domain (human) inhibition; Potency, µM (doses to about 114 µM), inactives show top-dose activity change, negative = inhibition, hits mostly inhibitors; O75164; 4.4% of 390,000 active; AlphaScreen JMJD2A-Tudor / H3K4me3 peptide binding; note: % is set by controls: 0 for no effect and ±100 for the full control effect; nearly all actives have a fitted effect of over 50% in size
# L3MBTL1 block = blocks human L3MBTL1; Potency, µM (top dose mostly 57.1 µM), without a hit: top-dose activity, negative = inhibition, usual class: inhibitors; AlphaScreen L3MBTL1–H3K9me1 peptide binding; Q9Y468; 0.66% of 230,000 active; note: % is set by controls: 0 for no effect and ±100 for the full control effect; nearly all actives have a fitted effect of over 60% in size
# Target sequence (Q9Y468 whole entry, looked up): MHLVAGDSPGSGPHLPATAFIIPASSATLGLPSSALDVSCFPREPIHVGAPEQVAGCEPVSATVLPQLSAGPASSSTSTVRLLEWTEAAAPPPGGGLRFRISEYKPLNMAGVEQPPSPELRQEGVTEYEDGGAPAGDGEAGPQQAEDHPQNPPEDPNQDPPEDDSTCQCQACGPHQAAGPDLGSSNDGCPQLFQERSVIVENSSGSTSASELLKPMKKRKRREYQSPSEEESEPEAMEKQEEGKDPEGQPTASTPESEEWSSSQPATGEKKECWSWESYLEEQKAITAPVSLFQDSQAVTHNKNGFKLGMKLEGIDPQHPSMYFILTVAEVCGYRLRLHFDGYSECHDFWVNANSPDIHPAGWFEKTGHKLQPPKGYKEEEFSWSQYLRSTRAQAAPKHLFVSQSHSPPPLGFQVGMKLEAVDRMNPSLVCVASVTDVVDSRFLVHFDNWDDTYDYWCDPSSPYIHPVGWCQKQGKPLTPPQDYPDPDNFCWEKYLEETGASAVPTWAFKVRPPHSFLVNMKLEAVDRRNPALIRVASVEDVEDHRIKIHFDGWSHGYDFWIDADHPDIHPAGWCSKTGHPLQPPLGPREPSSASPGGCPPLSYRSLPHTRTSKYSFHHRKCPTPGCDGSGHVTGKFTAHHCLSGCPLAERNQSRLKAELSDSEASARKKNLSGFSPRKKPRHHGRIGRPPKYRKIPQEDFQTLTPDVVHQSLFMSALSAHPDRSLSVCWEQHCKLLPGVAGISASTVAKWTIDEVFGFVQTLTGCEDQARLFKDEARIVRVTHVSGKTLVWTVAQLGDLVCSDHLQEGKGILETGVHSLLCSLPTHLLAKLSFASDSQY
#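 Displacement of a biotinylated histone H3(1-15) peptide monomethylated at Lys9 (75 nM) from L3MBTL1 (50 nM) was measured by AlphaScreen after a 30 min room-temperature compound incubation; cefsulodin titration served as intraplate control.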
# The depositor's hits bear a star; ? = inconclusive; · = not tested or not shown; [ ] = dose if it differs, or a comment. Hits are enriched below; roughly 12% of the tested compounds scored in any of these assays. Calls come from the whole dose curve; as a rule, active = well fitted curve in the direction sought with a large enough effect; inconclusive = small, poorly fitted or top-dose-only effect, or another doubt; inactive = no such curve, though single readings can be large; an effect the other way counts as inactive or inconclusive. Potency is the fitted concentration of half-maximal effect.
SMILES,G9a block,Sfp PPTase inh,BAZ2B inh,HP1b chromo inh,JMJD2A Tudor inh,L3MBTL1 block
COC(=O)c1cc(Cl)ccc1NC(=O)CSc1ncc(S(=O)(=O)c2ccc(Br)cc2)c(=O)[nH]1,-16.3%[59 µM],·,79.4µM*,6.0%,-24.6%,·
Cc1ccc(-n2c(-c3c(-c4ccccc4)noc3C)n[nH]c2=S)cc1,0.562µM*,-6.4%,-23.4%,12.4%,-23.0%,·
Cc1cc(C)nc(N/N=C/C=C/c2ccccc2)n1,50.1µM*,-6.4%,-32.4%,31.4%,-25.0%,1.1%
c1ccc(Cn2ncc3c(NCc4ccco4)ncnc32)cc1,44.7µM*,-11.4%,79.4µM*,21.1%,?,-7.5%
CC(=O)Nc1ccc(C2=NNC(=NCC3CCCO3)SC2)cc1 (configuration not stated),14.1µM*,39.8µM*,1.3%,8.4%,-26.4%,-0.4%
COc1ccc(C2NC(=O)c3c(sc4c3CCN(C)C4)N2)cc1O (configuration not stated),?,·,-10.5%,15.8%,-27.7%,·
CN1/C(=C\C=C(C#N)C#N)C(C)(C)c2ccccc21,13.3%,3.9%,-6.9%,15.7%,-17.3%,5.7%
CCC(=O)Nc1ccc(N2CCOCC2)c(S(=O)(=O)Nc2ccc(Cl)cc2)c1,?,·,3.0%,?,79.4µM*,-6.6%
Cc1cccc(S(=O)(=O)c2c(N)n(/N=C/c3ccccc3)c3nc4ccccc4nc23)c1,43.3%[59 µM],8.2%,2.8%,33.6%,-16.7%,·
O=C(Nc1ccc2oc(-c3ccncc3)nc2c1)c1cccs1,-26.0%[12.7 µM],-20.9%,56.2µM*,49.3%,-32.5%,9.6%
Cc1onc(-c2c(Cl)cccc2Cl)c1C(=O)N1CCOCC1,-0.8%,14.0%,79.4µM*,21.4%,-8.1%,·
CC(C)(C)C(=O)Nc1sc2c(c1C(=O)Nc1ccccn1)CCCC2,-8.6%,14.0%,5.8%,11.5%,44.7µM*,7.3%
COc1ccc(N=Nc2c(C)[nH][nH]c2=O)cc1,?,-12.9%,56.2µM*,-30.2%,-33.7%,·
CC(NCC1COc2ccccc2O1)C(=O)NCc1ccccc1 (configuration not stated),44.7µM*,?,35.5µM*,15.8µM*,1.26µM*,·
Cc1ccc(CCNC(=O)c2ccc(Nc3nc4ccccc4n4nnnc34)cc2)cc1,10.8%[59 µM],·,2.8%,31.3%,-4.8%,·
NC1=NC(=O)/C(=C\c2ccc(-c3ccc(Cl)cc3)o2)S1,?,8.9%,-8.1%,21.8%,-15.7%,-4.0%
O=C(NCN1CCc2ccccc2C1)c1cnccn1,22.0%[59 µM],2.7%,15.3%,10.4%,6.31µM*,-1.7%
C#CC(C)OC(=O)Nc1cccc(Cl)c1 (configuration not stated),·,1.0%,·,·,·,·
COc1cccc(N2CC(NC(=O)c3ccc(S(=O)(=O)N4CCOCC4)cc3)CC2=O)c1 (configuration not stated),-45.9%[59 µM],·,-9.2%,50.4%,-16.9%,·
CC(=O)C1=C(C)NC(SCC(N)=O)=C(C#N)C1c1cccs1 (configuration not stated),?,-24.7%,-4.3%,18.8%,-14.0%,·
COCCCNc1nc2nonc2nc1N1C[C@H]2CC[C@H]1C2,·,10.3%,8.8%,2.7%,-14.7%,3.5%
S=C(c1ccc(-c2ccc(Cl)cc2Cl)o1)N1CCCCC1,?,56.2µM*,22.4µM*,-41.7%,?,-19.3%
COc1cccc(N(Cc2nnc3n2CCCCC3)C(=O)Nc2cccc(Cl)c2)c1,7.7%[59 µM],·,3.0%,18.8%[57 µM],-15.6%,·
COC(=O)N1C2CC3(C)C=C(C)OC1(C)C3c1ccccc12 (configuration not stated),·,19.1%,·,·,·,·
Cc1oc2ncn(C)c(=O)c2c1C(=O)NCCCN(Cc1ccccc1)C(C)C,-1.7%[59 µM],·,10.2%[57.1 µM],31.8%,0.3%,·
SMILES,G9a block,Sfp PPTase inh,BAZ2B inh,HP1b chromo inh,JMJD2A Tudor inh,L3MBTL1 block
COc1cc(C(CC(=O)Nc2cc(C)ccc2C)N2Cc3ccccc3C2=O)cc(OC)c1OC (configuration not stated),11.9%[59 µM],·,-14.7%,32.8%,0.0%,·
CO/N=C\C[C@@H]1C=C[C@H](OC(C)=O)[C@H](COC(C)=O)O1,·,4.3%,·,·,·,·
COc1ccc(CC(=O)NC(C)c2nnc(SCC(=O)c3ccc(Br)cc3)n2C)cc1 (configuration not stated),39.8µM*,?,-25.4%,10.5%,-11.4%,·
CCOc1cc([C@@H]2C[C@H]3CN(c4ccccc4)C(=O)[C@]34CCCN24)ccc1OC,50.1µM*,-7.5%,-18.2%,16.9%,-6.8%,-11.4%
NC(C(=O)O)C(c1ccccc1)C(F)F (configuration not stated),11.2µM*,?,-30.9%,-0.6%,50.1µM*,7.2%
Cc1csc(N2CCN(c3cc4nc(-c5ccncc5)[nH]c4cc3Cl)CC2)n1,7.94µM*,79.4µM*,?,24.7%,79.4µM*,-5.3%
COc1c(Cl)cc(C(=O)N(Cc2ccc(C)o2)C2CCS(=O)(=O)C2)cc1Cl (configuration not stated),-28.3%[59 µM],·,?,-23.5%,-29.2%,·
Cc1ccccc1-c1n[nH]c(=S)o1,12.6µM*,-17.0%,-34.6%,38.7%,?,1.2%
c1ccc2c(Nc3ccc4c(c3)OCCO4)c3c(nc2c1)CCCC3,?,50.1µM*,?,-16.3%,?,·
COc1ccc(Nc2c(-c3ccc(C)cc3)nc3cnccn23)cc1,50.1µM*,5.3%,?,-12.9%[57 µM],44.7µM*,-27.6%
CC1=NN(c2ccccc2)C(=O)C1C=Nc1ccc(N(C)C)cc1 (configuration not stated),·,?,35.5µM*,?,44.7µM*,?
CC(=O)N(Cc1cc(=O)[nH]c2ccccc12)c1ccc(C)cc1,31.6µM*,-7.4%,12.0%,22.3%,1.0%,-7.3%
CCC(Oc1ccc(F)cc1)C(=O)Nc1c(C(=O)c2ccc(C)cc2)oc2ccccc12 (configuration not stated),16.3%[59 µM],·,6.6%,90.9%,14.1%,·
Cc1ccc(C)c(SCC(=O)N(C)CC(=O)Nc2ccc(N3CCOCC3)cc2)c1,44.7µM*,·,-34.7%,7.9%,-17.3%,-14.6%
CC(C)CCNC(=O)c1ccc(Cn2c(SCC(=O)NC(C)C)nc3ccccc3c2=O)cc1,4.6%[59 µM],·,-8.3%,27.1%[57 µM],-13.1%,·
CCc1cccc(NC(=O)CCc2c(C)nc3c(-c4ccccc4)c(C)nn3c2C)c1,26.1%[59 µM],·,-6.6%,61.2%,7.7%,·

# Screens from PubChem.
